According to PubChem BioAssay AID588849 (Broad Institute, 2011):
Results with a measured potency or affinity are listed apart. Calls of active or inactive are those of the source. No rule for the calls is given here.

biological target: CAAX prenyl protease 2 (Homo sapiens) (UniProt Q9Y256); experiment: human Rce1 protease inhibitors, dose response, biochemical, yeast membranes, quenched-peptide fluorescence, cherry-pick (AID 588849); settings: yeast membrane fractions expressing human Rce1, quenched-peptide fluorescence, 4 h; series mostly up to 10 µM
Sequence (Q9Y256 whole entry, looked up): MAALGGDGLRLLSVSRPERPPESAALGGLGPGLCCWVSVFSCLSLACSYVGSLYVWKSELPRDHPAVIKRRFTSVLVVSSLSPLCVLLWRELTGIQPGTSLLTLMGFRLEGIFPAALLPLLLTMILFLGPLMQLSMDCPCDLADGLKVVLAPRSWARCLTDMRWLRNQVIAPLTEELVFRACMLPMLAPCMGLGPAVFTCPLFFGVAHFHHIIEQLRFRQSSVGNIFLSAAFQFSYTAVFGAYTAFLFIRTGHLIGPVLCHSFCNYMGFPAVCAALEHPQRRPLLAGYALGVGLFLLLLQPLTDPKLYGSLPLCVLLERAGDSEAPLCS

outcome, inactive:
COC(=O)c1ccccc1NC(=O)NCc1cccnc1, CC(=O)c1c(O)cc(O)c(C(C)=O)c1O, CC(C)c1cccc(OCC(=O)Nc2ccc(S(=O)(=O)Nc3ccccn3)cc2)c1, COc1cc(C(=O)OCC(=O)Nc2ccc(SC(F)F)cc2)cc(OC)c1OC, COc1cccc2sc3ccc(C#CC4(O)CCCCC4)cc3c(=O)c12, CCCNC(=O)c1c(N)n(-c2ccc(S(N)(=O)=O)cc2)c2nc3ccccc3nc12, Cc1cc(OCC(=O)N2CCC(C(=O)O)CC2)c2c(C)cc(=O)oc2c1, CCC1CCCCN1C(=O)NC(=O)c1ccccc1 (stereo not drawn), C=C(C)C1(O)OC(=O)C=C1OC (stereo not drawn), CC1=C(C(=O)OCc2ccccc2)C(c2ccc(-c3ccccc3)cc2)NC(=O)N1CCCC(=O)O (stereo not drawn), Cc1ccc(NS(=O)(=O)c2ccc(NC(=O)N3CCCCC3)cc2)cc1, Nc1nonc1-n1nnc(C(=O)N/N=C/c2cccc(Cl)c2)c1CSc1ccc(Cl)cc1, CCCCCCCCNC(C)C(O)c1ccc(SC(C)C)cc1 (stereo not drawn), CCC(C)(C)c1ccc(OCCCC[n+]2cccc(C)c2C)c(C(C)(C)CC)c1, COc1ccc(C(=O)/C=C/c2ccc(OC)cc2OC)c(O)c1, COc1ccc(OC)c(/C=N/c2c(-c3ccc(O)c(OC)c3)nc3ccccn23)c1, O=C(C(Cc1ccccc1)N1C(=O)c2ccccc2C1=O)N1c2ccccc2CCc2ccccc21 (stereo not drawn), CCCN(CCC)CCNC(=O)c1cc2c(-c3ccc(Cl)cc3)nn(C)c2s1, Cc1ccccc1OC(C)C(=O)N1CCC(Cc2ccccc2)CC1 (stereo not drawn), COc1ccc(NS(=O)(=O)c2c(C)cc(C)cc2C)cc1, N#CC(/C(=N/S(=O)(=O)c1cccs1)c1ccccc1)c1nc2ccccc2[nH]1 (stereo not drawn), O=C(CCNC(=O)N1CC(=O)Nc2ccccc21)NCCc1cccc(F)c1, Cc1ccc(C2(COC(=O)C(C)C)CO2)c(OC(=O)C(C)C)c1 (stereo not drawn), C#CCNC(=O)C1=C[C@@H](C2CCCCC2)C[C@@H](OCc2ccc(CO)cc2)O1, CC(C)[C@H](NC(=O)OCc1ccccc1)C(=O)OCC(=O)Nc1c(F)cccc1F, CCOc1cc(CNC2CCCC2)ccc1OCc1ccccc1Cl, Cc1nc2c(C)cccn2c(=O)c1NC(=O)COc1ccccc1, O=C(NC1CC1)c1ccc2c(c1)N(Cc1ccccc1)CCS2, CCn1c(COc2cccc(C)c2)nnc1SCC(=O)NC1CCCC1, CCCCN(CC)CCNC(=O)c1cc2c(-c3ccc(Cl)cc3)nn(C)c2s1, CCN(CC)Cc1c(O)ccc2c(=O)c(-c3ccccc3OC)coc12, CCn1nc(C)cc1C(=O)NC1CC(C)(C)Cc2c1cnn2-c1cccc(F)c1 (stereo not drawn), COc1ccc(CSc2ccc(-c3nc4ccccn4c3NCc3ccccc3)cc2OC)cc1, CCOc1ccc(N(Cc2ccc(OC)cc2)C(=O)c2ccco2)cc1, O=C(C1CCC(=O)N(C2CC2)C1)N1CCN(c2ccccc2Cl)CC1 (stereo not drawn), CC(=O)Nc1ccc(Cl)cc1C1COC(=O)C1=N (stereo not drawn), Cc1ccc(Nc2nc(-c3ccc(S(=O)(=O)N4CCOCC4)cc3)cs2)cc1Cl, COc1ccc(Br)cc1C(=O)Nc1cc(C)cc(C)c1
